PubChem BioAssay
A number with no mark means an inactive call. Active and inactive are the calls of the source. Unless noted, no stated cut-off is given here; in the data, active means inhibition above about 44%; inactive means the rest.

What was measured:
[1] = StAR promoter reporter inhibitors, counter-screen for LRH-1 inverse agonist project, cell-based, luminescence, high throughput (AID 651611; in the data active means inhibition above about 28%); conditions: StAR promoter luciferase reporter counterscreen, at 3.6 µM, stronger effect = higher value
[2] = target: Nuclear receptor subfamily 5 group A member 2 (Homo sapiens) (UniProt O00482); assay: NR5A2 activity suppression in reporter cells – cell-based, luminescence, confirmation (AID 651613; in the data active means inhibition above about 42%;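 further: HEK293T cells co-transfected with LRH-1 and StAR promoter luciferase reporter; 0% = vehicle wells and 100% = parental cells lacking receptor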); conditions: cell-based LRH-1 luciferase reporter, inverse agonism; at 3.6 µM; stronger effect = higher value
[3] = target: Steroidogenic factor 1 (Homo sapiens) (UniProt Q13285); assay: inverse agonism at SF1 nuclear receptor – cell-based, luminescence, high throughput, counter-screen for LRH-1 inverse agonist project (AID 651614); conditions: cell-based SF1 luciferase reporter, at 3.6 µM, stronger effect = higher value;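 further: cells cotransfected with StAR promoter reporter and SF1 expression vector; 0% = vehicle on cells with receptor and 100% = vehicle on cells lacking receptor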
[4] = compounds suppressing VP16-driven luciferase signal – cell-based, luminescence, high throughput, counter-screen for LRH-1 inverse agonist project (AID 651615; in the data active means inhibition above about 33%); conditions: Gal4-VP16 luciferase reporter cells, at 3.6 µM, stronger effect = higher value

Chain of Nuclear receptor subfamily 5 group A member 2 (Homo sapiens) (O00482 whole entry, looked up): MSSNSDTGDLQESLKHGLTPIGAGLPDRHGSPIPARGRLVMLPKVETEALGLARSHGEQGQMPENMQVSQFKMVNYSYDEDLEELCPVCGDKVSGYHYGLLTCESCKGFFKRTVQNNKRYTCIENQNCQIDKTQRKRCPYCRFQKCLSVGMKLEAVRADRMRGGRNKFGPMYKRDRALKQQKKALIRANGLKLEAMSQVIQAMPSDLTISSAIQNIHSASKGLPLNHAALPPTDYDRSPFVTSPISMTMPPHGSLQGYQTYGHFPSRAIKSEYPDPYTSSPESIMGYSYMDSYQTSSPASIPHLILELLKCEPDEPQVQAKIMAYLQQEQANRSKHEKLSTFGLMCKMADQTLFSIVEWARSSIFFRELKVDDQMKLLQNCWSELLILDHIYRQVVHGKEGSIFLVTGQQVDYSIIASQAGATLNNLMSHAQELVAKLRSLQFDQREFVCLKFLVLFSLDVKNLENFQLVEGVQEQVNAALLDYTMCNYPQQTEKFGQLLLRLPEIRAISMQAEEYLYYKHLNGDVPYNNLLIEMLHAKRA
Chain of Steroidogenic factor 1 (Homo sapiens) (Q13285 whole entry, looked up, the tested form may be a part): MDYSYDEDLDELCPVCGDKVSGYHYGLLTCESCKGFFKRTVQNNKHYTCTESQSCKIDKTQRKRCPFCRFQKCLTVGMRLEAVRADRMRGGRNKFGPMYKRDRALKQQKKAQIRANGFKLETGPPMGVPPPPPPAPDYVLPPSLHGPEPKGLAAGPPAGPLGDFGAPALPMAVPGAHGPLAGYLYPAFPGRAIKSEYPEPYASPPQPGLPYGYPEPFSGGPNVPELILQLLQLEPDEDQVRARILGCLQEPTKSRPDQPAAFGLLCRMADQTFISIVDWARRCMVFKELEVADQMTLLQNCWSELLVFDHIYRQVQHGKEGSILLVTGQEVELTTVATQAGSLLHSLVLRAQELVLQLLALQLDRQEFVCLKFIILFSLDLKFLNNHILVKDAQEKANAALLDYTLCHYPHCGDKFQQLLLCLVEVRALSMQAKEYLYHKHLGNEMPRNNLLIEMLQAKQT

SMILES | inhibition [1] | inhibition [2] | inhibition [3] | inhibition [4]
C/C(=N\NC(N)=S)c1ccncc1 | 6.9% | 54.2% (active) | 49% (active) | 3.01%
COc1ccc(C2=Nn3c(nnc3-c3ccccc3OC)SC2)cc1OCC1CC1 | 49.1% (active) | 60.4% (active) | 62.8% (active) | 24.6%
Cc1cccc(NC(=O)c2ccc([N+](=O)[O-])o2)c1C | 24.6% | 64.2% (active) | 60.4% (active) | -8.95%
Cc1cc(OCC(=O)NCc2cccnc2)c2c(C)c(C)c(=O)oc2c1 | 9.8% | 61.8% (active) | 50.5% (active) | -8.94%
S=C(NCc1ccccc1)Nc1ccncc1 | 9.38% | 37% | 47.3% (active) | 13.1%
Cc1ccc(-n2nc(C)c(NC(=O)CCl)c2C)cc1C | 57.9% (active) | 66.8% (active) | 66.8% (active) | -60.3%
CC(C)OC(=O)C(=O)NNc1ccccc1 | 12.3% | 12.2% | 4.1% | 11.9%
O=C(Nc1nc(-c2cccs2)cs1)c1ccc([N+](=O)[O-])o1 | -1.18% | 51.9% (active) | 62.9% (active) | -34.9%
CC(O)(c1cccc(F)c1)c1nc(-c2ccc(S(C)(=O)=O)cc2)cs1 (centres undefined) | 2.43% | 48.7% (active) | 44.9% (active) | -6.85%
CCOc1ccc(NC(=O)COC(=O)c2cc([N+](=O)[O-])ccc2N2CCOCC2)cc1 | 6.26% | 55.9% (active) | 50.6% (active) | -1%
COC(=O)c1ccc(NC(=O)CSc2nncn2-c2cccnc2)cc1 | -6.12% | 44.6% (active) | 34.3% | 0.63%
O=C(CN1C(=O)NC2(CCCCC2)C1=O)NCCc1c[nH]c2ccccc12 | 10.1% | 47.8% (active) | 56.5% (active) | 3.42%
CCC(=O)N1CCN(c2cc(NCC3CCCO3)c(F)cc2[N+](=O)[O-])CC1 (centres undefined) | 9.58% | 43.8% (active) | 50.7% (active) | 0.55%
O=C(NCc1cccc(C(F)(F)F)c1)c1cccc(Cl)c1Cl | 7.41% | 46.9% (active) | 48% (active) | 11.8%
CCCc1cc(NCCOCCO)n2c(nc3ccccc32)c1C#N | 4.93% | 45.1% (active) | 36.6% | -14.6%
COc1ccc(C(=O)Nc2cnccn2)cc1[N+](=O)[O-] | -2.94% | 35.3% | 26.4% | 4.88%
COc1cc2c(cc1OC)C(C1C(=O)CC(C)CC1=O)N(C(=O)CCl)CC2 (centres undefined) | 19.1% | 54.1% (active) | 58.5% (active) | -19.1%
Cc1cc(O)c(NC(=O)c2cc([N+](=O)[O-])ccc2Cl)cc1C | 35% (active) | 53.6% (active) | 58.8% (active) | -8.66%
CC(=O)N1CCc2c(sc(NC(=O)Cc3ccc(F)cc3)c2C#N)C1 | 21.4% | 65.3% (active) | 57.6% (active) | -35.5%
Cc1c(C#N)c(O)n(CCO)c(=O)c1N=Nc1ccccc1 | 13.4% | 44.4% (active) | 41.7% | 6.91%
O=C(CCl)NCCCN(C(=O)C(Cl)Cl)c1ccc([N+](=O)[O-])cc1 | 16.7% | 59.2% (active) | 53.5% (active) | -8.07%
O=C(Nc1nccs1)c1ccc(S(=O)(=O)NCC2CCCCC2)cc1 | 6.64% | 41.7% (active) | 42.4% | 33.3% (active)
C/C(=N\Nc1nc(C)c(C)s1)c1ccc([N+](=O)[O-])cc1 | -12.6% | 49.1% (active) | 47.8% (active) | -2.81%
c1cncc(-c2nc(N3CCCCCC3)c3ccccc3n2)c1 | 20.8% | 56.4% (active) | 62.8% (active) | 10.4%
Cc1c(F)cccc1NS(=O)(=O)c1ccc(N2CCCC2=O)cc1 | -2.14% | 56% (active) | 47.1% (active) | 3.58%
CCCn1c2c(c(=N)c3c1CCC3)CCCC2 | 4.81% | 61.8% (active) | 55% (active) | 44.9% (active)
